The results in this text go back to PubChem BioAssay (Tox21).

Unmarked numbers belong to inactive results. Records with an inconclusive call do not appear. Activity calls are given as the source filed them. Unless noted, calls follow the shape of the dose curve; as a rule, active = well fitted curve in the direction sought with a large enough effect in the repeat runs; inconclusive = weak or mixed curves; inactive = no such curve, though single readings can be large; an effect the other way counts as inactive or inconclusive.

The target in test [1] is Luciferin 4-monooxygenase (Photinus pyralis) (UniProt P08659). Description: qHTS assay to identify small molecule inhibitors of firefly luciferase (AID 1224835). Also: nearly all actives have a fitted effect of over 25% in size. In outline:
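Inhibition of purified Photinus luciferase is measured by luminescence. Substrate levels (D-luciferin, ATP) sit at their KM values. Each compound is tested in a concentration series.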
(Quantitative high-throughput screening tests each substance at several concentrations.)

Test [2] is described as follows: qHTS assay to identify small molecule agonists of the constitutive androstane receptor (CAR) signaling pathway - cell viability counter screen (AID 1224836). Also: nearly all actives have a fitted effect of over 45% in size. In a few lines:
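Multiplexed viability check: HepG2-CYP2B6-hCAR cells, 15-point compound dosing, 0.75 uM PK11195 final, 23 h at 37 C, CellTiter-Fluor fluorescence.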

Test [3] concerns the target Nuclear receptor subfamily 1 group I member 3 (Homo sapiens) (UniProt Q14994). Description: qHTS assay to identify small molecule antagonists of the constitutive androstane receptor (CAR) signaling pathway (AID 1224838).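 Also: HepG2 cells stably expressing hCAR with CYP2B6 luciferase reporter stimulated by CITCO; nearly all actives have a fitted effect of over 40% in size.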 Also: potency is read from the fitted curve at half-maximal effect. In outline: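 Antagonist mode used CITCO at a final 50 nM to activate CAR in human hepatoma HepG2 cells carrying stable hCAR and a 2.2 kb CYP2B6 promoter-luciferase construct. Compounds were tested at 15 concentrations over 24 h, with luminescence as the end point.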

The target is the same in test [4]. Description: qHTS assay to identify small molecule agonists of the constitutive androstane receptor (CAR) signaling pathway (AID 1224839). Also: nearly all actives have a fitted effect of over 15% in size. Also: potency is read from the fitted curve at half-maximal effect. In outline: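 Using human hepatoma HepG2 cells engineered with hCAR and a CYP2B6-2.2kb reporter, 15-concentration compound series were incubated 24 h alongside PK11195 at 0.75 uM final, with luminescence quantified afterwards.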

Test [5] is described as follows: qHTS assay to identify small molecule antagonists of the estrogen related receptor signaling pathway with the pleiotropic PPARgamma coactivator (PGC) from Tox21 10K library - cell viability counter screen (AID 1224840; active = well fitted cell-killing curve with a large enough effect in the repeat runs, not every such curve was filed as active; also: nearly all actives have a fitted effect of over 40% in size; also: potency is read from the fitted curve at half-maximal effect). In outline: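 Multiplexed viability counter screen in the PGC/ERR cell line: cells treated with DMSO-dissolved compounds for 17.5 hours at 37 C, then viability measured as CellTiter-Fluor fluorescence.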

Test [6] is described as follows: qHTS assay to identify small molecule antagonists of the estrogen related receptor signaling pathway with the pleiotropic PPARgamma coactivator (PGC) from Tox21 10K library (AID 1224841; call rule not given here; also: actives are mostly falling curves and most rising ones were filed inactive; nearly all actives have a fitted effect of over 50% in size). In a few lines: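 Steps: plate 2,000 PGC/ERR cells per well; incubate 6 h at 37 C with 5% CO2; transfer compounds from DMSO stocks by pin tool; incubate 18 h at 37 C; add One-Glo; measure luminescence 30 min later.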

A short description of test [7]: qHTS assay to identify small molecule agonists of the estrogen related receptor signaling pathway with the pleiotropic PPARgamma coactivator (PGC) from Tox21 10K library (AID 1224842). Also: nearly all actives have a fitted effect of over 15% in size. In a few lines: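 Luminescence from One-Glo (30 min, room temperature) measured after PGC/ERR cells had 18 h at 37 C with pinned compound (23 nL in DMSO). Cells had been seeded at 2,000 per well and pre-incubated 6 h.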

A short description of test [8]: qHTS assay to identify small molecule agonists of the hypoxia (HIF-1) signaling pathway - cell viability counter screen (AID 1224844; calls by dose curve; also: nearly all actives have a fitted effect of over 50% in size; also: potency is read from the fitted curve at half-maximal effect). In a few lines: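 Cytotoxicity was measured in parallel with the HRE-driven beta-lactamase readout: after 17 hrs of compound exposure at 37C, HRE-bla ME-180 cells received CellTiter-Glo and luminescence was recorded 30 min later.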

Test [9] in a line: qHTS assay to identify small molecule agonists of H2AX (AID 1224845; active = well fitted activation curve with a large enough effect in the signal ratio in the repeat runs, not every such curve was filed as active; the % refers to the signal ratio). In outline: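 Phospho-H2AX Ser139 measured by HTRF (ex 320 nm; em 665 and 620 nm) after 24 hr antibody incubation. Compounds, 15 concentrations, 0.76% DMSO, were applied to CHO-K1 cells for 3hr at 37C before lysis.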
Test [10] can be described thus: qHTS assay to identify small molecule antagonists of the estrogen related receptor (ERR) signaling pathway from Tox21 library (AID 1224848). Also: nearly all actives have a fitted effect of over 50% in size. Also: potency is read from the fitted curve at half-maximal effect. In a few lines: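 Luciferase luminescence (ONE-Glo, 30 min room temperature) was the read-out. Cells of the NTP-supplied ERR line, 2,000 per well, were given 6 h at 37 C before compound addition in DMSO and 18 h exposure at 37 C.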

Test [11] can be described thus: qHTS assay to identify small molecule agonists of the estrogen related receptor (ERR) signaling pathway from Tox21 library (AID 1224849; calls by dose curve; also: nearly all actives have a fitted effect of over 15% in size). As to conditions: ERR reporter cell line, ONE-Glo luciferase, 18 h; at 92.4 µM (top of the series) unless noted. In a few lines: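 Cells carrying the ERR reporter were plated and allowed to settle for 6 h, exposed to library compounds for 18 h at 37 C, then lysed with ONE-Glo and luminescence measured.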

The nature of test [12]: qHTS RealTime-Glo MT Cell Viability Assay in HepG2 cells - 24 hour (AID 1224867). Also: nearly all actives have a fitted effect of over 50% in size. In a few lines:
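HepG2 cells (600/well) were dispensed with RealTime-Glo reagents, incubated 5 h at 37 °C, then treated with compounds in DMSO for up to 40 h. Nonlytic NanoLuc luminescence reflecting viable cells was read at each stated time point.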

Test [13] in a line: A CellTox Green Cytotoxicity Assay to monitor cytotoxicity in HEK293 cells - 0 hour (AID 1224869). Also: nearly all actives have a fitted effect of over 50% in size. In outline:
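Cells (HEK293, 600/well) and dye reagent are dispensed together. After 5 h at 37 C, 23 nL compound is pinned in. Plates stay at 37 C for 40 h with fluorescence read at 0h, 8h, 16h, 24h, 32h and 40h.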

The nature of test [14]: qHTS RealTime-Glo MT Cell Viability Assay in HepG2 cells - 40 hour (AID 1224870). Also: nearly all actives have a fitted effect of over 50% in size. In outline: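 Real-time viability: cells seeded at 600 per well together with NanoLuc and cell-permeant prosubstrate, compounds added after 5 h incubation. Luminescence tracked at 0, 8, 16, 24, 32 and 40 h of exposure.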
Test [15] concerns the target Thyrotropin receptor (Homo sapiens) (UniProt P16473). Description: qHTS assay to identify small molecule agonists of the thyroid stimulating hormone receptor (TSHR) signaling pathway (AID 1224843; calls by dose curve; also: nearly all actives have a fitted effect of over 45% in size). In a few lines: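 Agonist activity read as cAMP rise via d2/cryptate HTRF competition, 1 h room-temperature detection, in HEK293 cells expressing TSHR. Fifteen-point titrations, each run in triplicate, with a 30 min room-temperature incubation beforehand.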

The nature of test [16]: qHTS assay to identify small molecule agonists of the hypoxia (HIF-1) signaling pathway (AID 1224846; active = well fitted activation curve with a large enough effect in the signal ratio in the repeat runs, not every such curve was filed as active; the % refers to the signal ratio). In a few lines: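 Compounds from the Tox21 10K library, dissolved in DMSO, are tested for induction of a hypoxia response element–controlled beta-lactamase reporter in ME-180 cells. Exposure lasts 17 hrs at 37C after a 5 hr settling period, followed by CCF4-AM FRET substrate.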

A short description of test [17]: qHTS assay to identify small molecule agonists of H2AX - cell viability counter screen (AID 1224847; calls by dose curve; also: nearly all actives have a fitted effect of over 30% in size; also: potency is read from the fitted curve at half-maximal effect). In outline: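 After overnight plating of 1000 CHO-K1 cells per well, a 15-concentration compound series was applied for 3 hr at 37C. Luminescence from CellTiter-Glo, read following 30 min at room temperature, reflected cell viability.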
Test [18] in a line: qHTS RealTime-Glo MT Cell Viability Assay in HEK293 cells - 32 hour (AID 1224868). Also: nearly all actives have a fitted effect of over 50% in size. Also: potency is read from the fitted curve at half-maximal effect. In outline:
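HEK293 cells seeded with NanoLuc/prosubstrate reagent, rested 5 h at 37 C, then dosed and kept at 37 C up to 40 h. Nonlytic real-time luminescence from viable cells read at 0, 8, 16, 24, 32 and 40 h.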

A short description of test [19]: qHTS assay to identify small molecule antagonists of the estrogen related receptor (ERR) signaling pathway from Tox21 library - cell viability counter screen (AID 1224834). Also: nearly all actives have a fitted effect of over 30% in size. In a few lines:
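ERR cells, 2,000/well; 6 h settle at 37 C/5% CO2; pin-tool compound transfer in DMSO; 17.5 h at 37 C; CellTiter-Fluor, 30 min; fluorescence intensity.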

Test [20] in a line: qHTS assay to identify small molecule antagonists of the constitutive androstane receptor (CAR) signaling pathway - cell viability counter screen (AID 1224837). Also: nearly all actives have a fitted effect of over 45% in size. In outline:
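Viability was measured with CellTiter-Fluor in a HepG2 line carrying stably transfected hCAR and a CYP2B6-2.2kb construct. Cells were exposed for 23 hr at 37 C to 15 compound concentrations with 50 nM CITCO as agonist.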
% is scaled to controls: 0 for no effect and ±100 for the full control effect.

Chain of Nuclear receptor subfamily 1 group I member 3 (Homo sapiens) (Q14994 whole entry, looked up): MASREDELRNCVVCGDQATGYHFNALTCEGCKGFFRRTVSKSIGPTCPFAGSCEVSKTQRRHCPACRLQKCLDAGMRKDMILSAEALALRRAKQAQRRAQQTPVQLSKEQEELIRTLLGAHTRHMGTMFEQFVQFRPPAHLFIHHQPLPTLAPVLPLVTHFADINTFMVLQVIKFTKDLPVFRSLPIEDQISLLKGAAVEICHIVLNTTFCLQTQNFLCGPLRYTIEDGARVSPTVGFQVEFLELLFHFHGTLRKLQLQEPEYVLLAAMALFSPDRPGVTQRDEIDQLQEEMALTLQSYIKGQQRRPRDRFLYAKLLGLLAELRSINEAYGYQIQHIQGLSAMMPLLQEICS
Chain of Luciferin 4-monooxygenase (Photinus pyralis) (P08659 whole entry, looked up): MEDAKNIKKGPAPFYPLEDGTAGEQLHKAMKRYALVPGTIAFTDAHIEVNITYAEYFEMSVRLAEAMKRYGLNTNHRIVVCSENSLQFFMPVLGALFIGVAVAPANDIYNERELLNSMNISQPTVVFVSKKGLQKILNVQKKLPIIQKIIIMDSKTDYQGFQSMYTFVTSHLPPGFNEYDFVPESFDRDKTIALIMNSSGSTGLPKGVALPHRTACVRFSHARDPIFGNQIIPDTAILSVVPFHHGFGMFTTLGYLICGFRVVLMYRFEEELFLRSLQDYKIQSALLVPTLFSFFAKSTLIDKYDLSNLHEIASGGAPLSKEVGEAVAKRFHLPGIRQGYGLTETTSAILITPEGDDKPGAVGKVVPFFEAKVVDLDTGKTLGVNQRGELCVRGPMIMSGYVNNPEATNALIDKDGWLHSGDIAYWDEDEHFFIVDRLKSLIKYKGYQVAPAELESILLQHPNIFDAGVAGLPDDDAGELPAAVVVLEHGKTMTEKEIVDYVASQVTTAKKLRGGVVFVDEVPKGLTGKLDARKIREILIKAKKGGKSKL
Chain of Thyrotropin receptor (Homo sapiens) (P16473 whole entry, looked up): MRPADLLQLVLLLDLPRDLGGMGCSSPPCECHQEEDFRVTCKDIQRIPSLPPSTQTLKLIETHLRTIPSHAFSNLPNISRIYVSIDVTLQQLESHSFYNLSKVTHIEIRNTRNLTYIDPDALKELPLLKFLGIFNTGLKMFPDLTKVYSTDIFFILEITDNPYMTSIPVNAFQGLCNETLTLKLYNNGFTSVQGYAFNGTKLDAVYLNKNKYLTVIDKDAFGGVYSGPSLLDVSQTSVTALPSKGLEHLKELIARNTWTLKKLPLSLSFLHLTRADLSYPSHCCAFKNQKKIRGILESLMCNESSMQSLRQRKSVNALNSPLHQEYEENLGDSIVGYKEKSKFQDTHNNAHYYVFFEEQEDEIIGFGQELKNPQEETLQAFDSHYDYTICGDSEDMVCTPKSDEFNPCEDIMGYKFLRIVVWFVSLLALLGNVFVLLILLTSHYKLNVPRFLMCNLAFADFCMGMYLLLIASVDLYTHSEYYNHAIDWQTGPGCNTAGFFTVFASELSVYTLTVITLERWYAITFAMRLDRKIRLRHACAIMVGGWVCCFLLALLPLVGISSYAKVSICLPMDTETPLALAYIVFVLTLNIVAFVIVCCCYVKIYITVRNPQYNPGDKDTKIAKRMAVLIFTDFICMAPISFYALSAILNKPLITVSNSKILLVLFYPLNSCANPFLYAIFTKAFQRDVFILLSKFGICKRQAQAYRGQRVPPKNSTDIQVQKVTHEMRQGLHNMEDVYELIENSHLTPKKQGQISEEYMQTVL

For the compound `CN(C)CCC=C1c2ccccc2C=Cc2ccccc21`, the Potency result in [1], in test [2], in test [3], in test [4], in test [5] and in [6] was “inactive” throughout. The Potency entry in test [7], in [8], in test [9], in [10], in test [12] and in test [13] was “inactive” in each case. Moreover, the Potency entry in [14] was “inactive”. Moreover, in [11], the activity change, positive = activation is -12.5% [at 42.5 µM].
For the compound `OC[C@H]1O[C@@H](n2cnc3c(=S)nc[nH]c32)[C@H](O)[C@@H]1O`, the Potency entry in test [1], in test [4], in [5], in test [6], in test [7] and in test [15] was “inactive” each time. Moreover, the Potency entry in test [8], in [12] and in test [13] was “inactive” throughout. Moreover, the Potency is 1.88 µM (active) in [3], 3.1 µM (active) in test [17], 11.9 µM (active) in [10] and 21.3 µM (active) in [18]. The call in test [16] was inactive. For the same compound, in [11], the activity change, positive = activation is -47.1% [at 42.5 µM].
`CN1C(C(=O)Nc2ccccn2)=C(O)c2sccc2S1(=O)=O`: the Potency result in test [19], in test [2], in [20], in test [3], in test [4] and in test [5] was “inactive” each time. Moreover, the Potency result in [8], in test [17], in test [12], in [18], in test [13] and in test [14] was “inactive” throughout. Moreover, the call in [16] was inactive.
`CS(=O)(=O)c1ccc(-c2cn3ccccc3n2)cc1`: the Potency entry in [19], in test [2], in test [3], in [5], in test [6] and in [15] was “inactive” each time. The Potency entry in test [10], in [13] and in test [14] was “inactive” throughout. Besides, the Potency in test [4] is 2.11 µM (active); in [8] it was 23.9 µM (active); in test [17], 31 µM (active). Further, in [16], the compound was called inactive.
On to `O=C1c2ccccc2C(=O)C1(O)O`, for which the Potency result in test [1], in test [4], in test [5], in [6], in test [7] and in test [12] was “inactive” in each case. Moreover, the Potency entry in [18], in test [13] and in test [14] was “inactive” throughout. The compound was called inactive in test [16]. In test [11], the activity change, positive = activation is -26.5%.
Turning to `COc1ccccc1N1CCN(CC(O)COc2cccc3ccccc23)CC1` (stereo not given), the Potency entry in test [1], in test [2], in test [3], in test [4], in test [5] and in [15] was “inactive” in each case. The Potency entry in [13] is “inactive”. In [18], the Potency was 26.8 µM (active).
Turning to `C=CC(=O)OCC1CC2CC1C1CCC(COC(=O)C=C)C21` (stereo not given), the Potency result in test [1], in [2], in test [20], in [3], in test [4] and in test [15] was “inactive” each time. Moreover, the Potency result in test [8] and in test [13] was “inactive” throughout. The Potency in test [5] was 68.6 µM (active).
As for `COC(=O)C1=C(C)NC(C)=C(C(=O)O[C@@H]2CCCN(Cc3ccccc3)C2)[C@@H]1c1cccc([N+](=O)[O-])c1`, the Potency entry in test [1], in [2], in test [20], in test [3], in test [4] and in test [5] was “inactive” in each case. Also, the Potency entry in [7], in test [15], in test [8], in [9], in [17] and in test [12] was “inactive” each time. Also, the Potency entry in [18] and in [13] was “inactive” throughout. For the same compound, the compound was classed as inactive in test [16]. Also, the Potency in test [10] was 23.7 µM (active). The activity change, positive = activation in test [11] was -34.6% [at 42.5 µM].
